Among the test systems are DU-145 prostate; K-562 leukemia; MALME-3M melanoma; MDA-MB-231 breast; RXF 393 renal; SF-268 CNS; SF-295 CNS; SF-539 CNS; UACC-257 melanoma; M14 melanoma.
What all share (test): NCI-60 one-dose screen, 48 h (100 = growth as untreated, 0 = no growth, -100 = all killed)
Common to all, as to settings: 10 µM

The panel holds about 83,000 compounds, 20% with a hit somewhere; the sample as a whole holds those more often.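 Testing used 96-well plates and a 48-hour single-concentration exposure. Example: -40 means 40% of the starting cells died.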 Values without a mark were called inactive. Activity calls are given as the source filed them. Rule for the calls: active = growth percent below 10; inactive = the rest.

For `Cc1ccc(CSc2nc(Cl)c(C#N)c(-c3ccc(F)cc3)n2)cc1`, the growth in the assay on DU-145 prostate is 75.1%; in the assay on K-562 leukemia, 55.7%; in the assay with MALME-3M melanoma it was 113%; with MDA-MB-231 breast, 96.5%; with RXF 393 renal, 70.2%; with SF-268 CNS, 81.8%. Moreover, the growth with SF-295 CNS was 70.2%; in the assay on SF-539 CNS it was 71.8%; in the assay with UACC-257 melanoma it was 75.3%; with M14 melanoma, 87.6%.
Take `COc1ccc2[nH]c(=O)c(CSc3nccc(-c4ccc(Cl)cc4)n3)cc2c1`: the growth in the assay on DU-145 prostate is 44.8%; in the assay with K-562 leukemia, 23.2%; in the assay on MALME-3M melanoma it was 46.4%; in the assay with MDA-MB-231 breast, 18.4%; in the assay on RXF 393 renal, -23.7% (active); with SF-268 CNS, 28.8%. The growth with SF-295 CNS is -20.3% (active); in the assay on SF-539 CNS, -70.3% (active); in the assay with UACC-257 melanoma, 6.77% (active); in the assay on M14 melanoma it was 55.2%.
As to `COc1cnc2c(c1)C(=O)c1c-2n(CCCNC(C)C)c(=O)c2cc(OC)c(OC)cc12`, the growth in the assay on DU-145 prostate is 16.4%; in the assay on K-562 leukemia, 5.04% (active); in the assay on MALME-3M melanoma, 88.7%; in the assay on MDA-MB-231 breast it was 23.1%; with SF-268 CNS, 41.8%; in the assay on SF-295 CNS, 13.3%. Also, the growth was -63% (active) with SF-539 CNS and 90.1% with UACC-257 melanoma.
In the case of `O=C(CNc1nc(-c2ccccc2)cs1)Nc1ccc(Br)cc1`, the growth with DU-145 prostate is -92.3% (active); with K-562 leukemia, 6.7% (active); in the assay with MALME-3M melanoma, -82.4% (active); in the assay with MDA-MB-231 breast, -92.5% (active); with SF-268 CNS, -12.5% (active); in the assay on SF-295 CNS it was -97.5% (active). The growth is -98.3% (active) in the assay on SF-539 CNS, -73.8% (active) in the assay on UACC-257 melanoma and -86.5% (active) with M14 melanoma.
`COc1ccc(-c2cc(C(=O)N=Nc3c(O)[nH]c4ccccc34)c3ccccc3n2)cc1`: the growth with DU-145 prostate is -92.8% (active); in the assay with K-562 leukemia it was 25.7%; in the assay with MALME-3M melanoma it was -54.6% (active); with MDA-MB-231 breast, -58.8% (active); in the assay with SF-268 CNS, -0.0948% (active); in the assay on SF-295 CNS it was 4.82% (active). The growth was -76% (active) in the assay on SF-539 CNS, 47.8% with UACC-257 melanoma and 11.1% in the assay on M14 melanoma.
For the compound `CC(C)Sc1nc(NC2CC2)c(C#N)c(-c2ccccc2)n1`, the growth in the assay with DU-145 prostate is 86.2%; in the assay on K-562 leukemia, 90%; in the assay on MALME-3M melanoma, 104%; with MDA-MB-231 breast, 58.9%; in the assay with SF-268 CNS, 61%; in the assay with SF-295 CNS, 54.9%. Besides, the growth with SF-539 CNS is 42%; with UACC-257 melanoma, 103%; in the assay on M14 melanoma, 117%.
Consider `O=C(CSc1nnc(-c2c[nH]c3ccccc23)n1-c1ccccc1)Nc1ccc(C(=O)/C=C/c2cccc([N+](=O)[O-])c2)cc1`, for which the growth with DU-145 prostate is 95.9%; in the assay with K-562 leukemia, 86.1%; in the assay on MALME-3M melanoma, 90.9%; in the assay with MDA-MB-231 breast, 91.7%; in the assay on SF-268 CNS, 78.8%; in the assay on SF-295 CNS, 88.4%. Also, the growth in the assay with SF-539 CNS was 89.6%; in the assay with UACC-257 melanoma, 102%.
`C/C(=N\NC(N)=S)c1ccc(Nc2nc(SC(C)C)nc(-c3ccccc3)c2C#N)cc1`: the growth in the assay with DU-145 prostate is 70.5%; with K-562 leukemia, 87.2%; in the assay with MALME-3M melanoma it was 55.7%; with MDA-MB-231 breast, 40.5%; in the assay on SF-268 CNS, 54.8%; in the assay on SF-295 CNS it was 44.3%. The growth with SF-539 CNS was 30.7%; with UACC-257 melanoma, 85.1%; in the assay on M14 melanoma, 77.4%.
For the compound `CN1CCN(Cc2ccc(NC(=O)c3cncc(C#Cc4cnc5ccc(N[C@@H]6CCOC6)nn45)c3)cc2C(F)(F)F)CC1`, the growth in the assay with DU-145 prostate is -100% (active); in the assay with K-562 leukemia, -0.568% (active); in the assay with MALME-3M melanoma, -99.1% (active); with MDA-MB-231 breast, -94.7% (active); in the assay with SF-268 CNS it was -80.7% (active); in the assay on SF-295 CNS, -98.6% (active). The figures for the growth in the assay with SF-539 CNS and with UACC-257 melanoma were -100% (active) and -85.9% (active), respectively.
For the compound `CC(=O)c1cc(C(=O)N2c3ccccc3Sc3ccccc32)n2ccc(C)cc12`, the growth in the assay with DU-145 prostate is 56.6%; with K-562 leukemia it was 18.7%; with MALME-3M melanoma, 53.9%; with MDA-MB-231 breast, 46.4%; in the assay with SF-268 CNS, 49.4%; in the assay with SF-295 CNS, 36.5%. The growth in the assay on SF-539 CNS is 32.7%; in the assay on UACC-257 melanoma, 31.6%.
Regarding `N#Cc1c(-c2ccc(Cl)cc2)cc(-c2ccccc2)nc1OCc1ccccc1`, the growth in the assay with DU-145 prostate was 90.7%; in the assay on K-562 leukemia, 45%; in the assay with MALME-3M melanoma it was 102%; in the assay on MDA-MB-231 breast, 80.2%; in the assay with SF-268 CNS, 92.9%; in the assay with SF-295 CNS, 66.2%. The growth was 75.2% in the assay with SF-539 CNS, 80.6% with UACC-257 melanoma and 90.9% in the assay with M14 melanoma.
For the compound `COc1cc(/C=C/C(=O)c2ccc(NC(=O)CN3C(=O)NC(C)(c4ccccc4)C3=O)cc2)cc(OC)c1OC` (stereo unspecified), the growth in the assay with DU-145 prostate was 12.4%; with K-562 leukemia, 16%; in the assay with MALME-3M melanoma, 69.5%; in the assay with MDA-MB-231 breast, 26.5%; in the assay on SF-268 CNS, 23%; with SF-295 CNS, 46.7%. In addition, the growth in the assay with SF-539 CNS was -50.4% (active); with UACC-257 melanoma, 52.6%.
Turning to `COc1ccc(CN2[C@H](C(=O)NCCCCCCC(=O)NO)Cc3c([nH]c4ccccc34)[C@H]2C2CC2)cc1`, the growth in the assay with DU-145 prostate was 9.36% (active); in the assay on K-562 leukemia, 7.5% (active); in the assay with MALME-3M melanoma, 1.45% (active); in the assay with MDA-MB-231 breast, -23% (active); in the assay on SF-268 CNS, 14.5%; in the assay with SF-295 CNS it was -58.8% (active). Also, the growth with SF-539 CNS is 2.87% (active); in the assay on UACC-257 melanoma it was 9.9% (active); in the assay with M14 melanoma, 17.6%.
As for `CCCCSc1nc(Nc2ccc(/C(C)=N/NC(N)=S)cc2)c(C#N)c(-c2ccc(OC)cc2)n1`, the growth in the assay with DU-145 prostate was 61.5%; in the assay with K-562 leukemia, 78.2%; in the assay on MALME-3M melanoma, -39.6% (active); in the assay on MDA-MB-231 breast, -11.4% (active); in the assay with SF-268 CNS, 56.6%; in the assay on SF-295 CNS it was 69.7%. The figures for the growth with SF-539 CNS, in the assay with UACC-257 melanoma and in the assay on M14 melanoma were -55.4% (active), 74.9% and 39.3%, respectively.
As to `CC(=O)Nc1ccc(-c2cn(-c3cccc(C(=O)Nc4ccc(F)c(C(F)(F)F)c4)c3)nn2)cn1`, the growth in the assay on DU-145 prostate is 42.5%; in the assay with K-562 leukemia it was 10.9%; with MALME-3M melanoma it was 2.13% (active); in the assay on MDA-MB-231 breast, -4.26% (active); in the assay with SF-268 CNS, 68.8%; in the assay on SF-295 CNS, 29.4%. For the same compound, the growth with SF-539 CNS is 22.7%; in the assay on UACC-257 melanoma, 90.4%.

(Values after PubChem BioAssay (NCI).)
